Source: PubChem (Broad Institute)
ALR H2O2 inh = inhibitors of human ALR sulfhydryl oxidase, primary screen, biochemical, H2O2 detection, HRP-luminol luminescence, single point | FAD-linked sulfhydryl oxidase ALR (Homo sapiens), P55789 | purified ALR, DTT oxidation | inhibition, % (no concentration beside the values) | 290,000 tested, 3.8% active;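 active = mean replicate inhibition above about 79%, with every replicate also reaching it, limit read from the data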
Target sequence (P55789 whole entry, looked up): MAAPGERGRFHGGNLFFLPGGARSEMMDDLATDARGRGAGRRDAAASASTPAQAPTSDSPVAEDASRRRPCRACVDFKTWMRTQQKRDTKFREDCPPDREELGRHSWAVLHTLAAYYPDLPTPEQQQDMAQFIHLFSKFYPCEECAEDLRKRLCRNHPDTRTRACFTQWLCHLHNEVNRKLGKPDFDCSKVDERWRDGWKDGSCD
PglD inh = C. jejuni PglD acetyltransferase inhibitors, primary screen, biochemical, DTNB colorimetric, single point. UDP-N-acetylbacillosamine N-acetyltransferase PglD (Campylobacter jejuni). purified PglD enzyme, DTNB colorimetric CoA detection. inhibition, % at 12.5 µM. 360,000 tested, 0.098% active; in the data active = inhibition above about 16%, passing the limit was not always enough
Env fusion inh = inhibitors of HIV-1 Env-driven cell-cell fusion, primary screen, HeLa-JRFL effector, CEM21 target cells, luciferase; inhibition, % at 12.3 µM; 360,000 tested, 1.1% active; AID 651610, 2012;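 active = mean replicate inhibition score of at least 50 and every replicate individually at or above 50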;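 also: 0% = plate neutral controls and 100% = maraviroc near 300 nM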
CFTR F508del cor = F508del CFTR correction, initial screen, CFBE line, single point; CFBE cells, YFP halide quenching; stimulated with forskolin plus potentiator P3; % fluorescence drop versus neutral controls; activity (quench increase), % at 7.58 µM; 350,000 tested, 0.36% active; AID 720511, 2013;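 active = mean added fluorescence quench of at least 8% versus neutral control, with both replicates also reaching 8%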;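 also: cells transiently co-express mutant CFTR-F508del with the halide-sensitive YFP; corrector assay measuring rescue of mutant channel to the surface after 24 h compound exposure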
Casp6 inh = human caspase-6 inhibitors, primary screen, biochemical, VEID-R110 fluorescence, single point, set 2; purified caspase-6, Z-VEID-R110 cleavage fluorescence; inhibition, % at 12.5 µM; 350,000 tested, 0.53% active;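 active = mean inhibition across replicates at least about 35%, with every replicate also reaching that limit, limit read from the data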;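 also: 0% = median of neutral control wells and 100% = no fluorescence left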
Target sequence (P55212 24-179 limits assumed): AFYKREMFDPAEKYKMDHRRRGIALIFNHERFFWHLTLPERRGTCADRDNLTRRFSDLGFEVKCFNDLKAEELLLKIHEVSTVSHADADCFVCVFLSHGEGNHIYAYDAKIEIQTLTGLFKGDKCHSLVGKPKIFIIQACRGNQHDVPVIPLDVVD
Target sequence (P55212 194-293 limits assumed): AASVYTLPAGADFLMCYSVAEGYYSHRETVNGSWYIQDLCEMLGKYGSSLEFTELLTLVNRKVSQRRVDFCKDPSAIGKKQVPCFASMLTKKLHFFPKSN
NSD2 inh = NSD2 histone methyltransferase inhibitors, primary screen, biochemical, AlphaScreen, single concentration, set 2. Histone-lysine N-methyltransferase NSD2 (Homo sapiens), O96028. NSD2 peptide methylation, 120 min. inhibition, % at 12.5 µM. 310,000 tested, 0.54% active. AID 743445, 2014; in the data active = inhibition above about 50%
* hit, by the source's call; [ ] = dose if it differs, or a comment. A selection: hits, their analogues and other compounds. The true share with any hit is near 4.1%.

C[C@H](CO)N1C[C@H](C)[C@@H](CN(C)S(=O)(=O)c2cccs2)Oc2ccc(NC(=O)CCCCCC(=O)Nc3ccccc3N)cc2CC1=O was read as PglD inh 5.3, Env fusion inh 11.2[16.7 µM] and CFTR F508del cor -3.7.
Screening CS(=O)(=O)N(CC(=O)N1CCCC1)Cc1ccc(Cl)cc1 returned Env fusion inh -16.5 and NSD2 inh -1.8.
Screening O=C(O)CCCCCNc1nc(=S)[nH]c2ccccc12 returned ALR H2O2 inh 82.3*, PglD inh 1.1, Env fusion inh -9.0 and NSD2 inh -2.4.
Screening CCOc1cc(/C=N/NC(=O)NN(C)c2ncc(C(F)(F)F)cc2Cl)ccc1O returned ALR H2O2 inh 98.7*, Env fusion inh 2.8, CFTR F508del cor 2.4, Casp6 inh 8.1 and NSD2 inh 1.1.
Cc1ccc(S(=O)(=O)N[C@H]2CC[C@@H](CCn3cc(C(C)C)nn3)O[C@@H]2CO)cc1 was read as PglD inh -1.0, Env fusion inh 16.5[16.7 µM], CFTR F508del cor 0.3 and Casp6 inh 6.0.
For C[C@@H]1CN([C@H](C)CO)C(=O)c2cc(N(C)C)ccc2O[C@@H]1CN(C)Cc1ccc(C(=O)Nc2ccccc2N)cc1 the results were PglD inh 0.7, Env fusion inh -5.2[16.7 µM], CFTR F508del cor 9.2* and Casp6 inh 0.0.
CCCN(C)C[C@H]1Oc2cc(C#CCC3CCCC3)ccc2S(=O)(=O)N([C@H](C)CO)C[C@H]1C was read as Env fusion inh -15.3[16.7 µM] and CFTR F508del cor 1.1.
Screening O=C(O)c1cccc(N2C(=O)CSC2=S)c1 returned ALR H2O2 inh 79.1*, PglD inh -4.9, Env fusion inh 5.6, CFTR F508del cor -2.1, Casp6 inh 2.0 and NSD2 inh 21.1.
`Cc1ccc(-c2nnc(N3CCN(C(=O)COc4ccccc4)CC3)c3ccccc23)cc1` gave ALR H2O2 inh -6.2, PglD inh -3.1, Env fusion inh 68.5* and NSD2 inh 0.8.
COC1=C(Nc2ccc(C)cc2)C(=O)c2ccccc2C1=O was read as ALR H2O2 inh 33.6, CFTR F508del cor -3.3, Casp6 inh 7.1 and NSD2 inh 77.6*.
CCNC(=S)N1CCCCC1CO (stereo unspecified) was read as ALR H2O2 inh -1.0, Env fusion inh 0.4, CFTR F508del cor -0.3, Casp6 inh 46.6* and NSD2 inh -5.6.
For O=C(N[C@H]1CC[C@@H](CCNC(=O)c2cnccn2)O[C@H]1CO)c1ccc2c(c1)OCO2 the results were PglD inh 1.9, Env fusion inh -6.4[16.7 µM], CFTR F508del cor -1.5 and Casp6 inh 1.4.
Oc1ccc(N2CCN(Cc3cc4c(cc3Br)OCCO4)CC2)cc1 was read as ALR H2O2 inh 92.1*, PglD inh -0.1, Env fusion inh 0.4, CFTR F508del cor -0.1, Casp6 inh -2.8 and NSD2 inh 17.1.
O=C(Nc1ccccc1N1CCCCC1)c1ccccc1F was read as ALR H2O2 inh 37.6, PglD inh -0.2, Env fusion inh 2.8 and NSD2 inh -0.9.
For Cc1sc2nc(CSCC(=O)NC3(C#N)CCCCC3)[nH]c(=O)c2c1C the results were ALR H2O2 inh 95.4*, PglD inh -1.4, Env fusion inh 24.1, CFTR F508del cor 2.6, Casp6 inh -1.4 and NSD2 inh 4.3.
Screening CCc1ccccc1NC(=O)CNC(=O)CCc1nc2sc3c(c2c(=O)[nH]1)CCCC3 returned ALR H2O2 inh -6.3, PglD inh 6.9, Env fusion inh 11.0, CFTR F508del cor -1.6, Casp6 inh 36.5* and NSD2 inh 4.8.
COC(=O)C[C@@H]1CC[C@@H]2[C@H](COC[C@@H](O)CN2S(=O)(=O)c2ccc(F)cc2)O1 was read as PglD inh -3.5, Env fusion inh -4.4[16.7 µM], CFTR F508del cor 2.0 and Casp6 inh 0.4.
`CC(=O)N1c2ccccc2Sc2ccccc21` gave ALR H2O2 inh -3.3, PglD inh -3.3, Env fusion inh -21.9, CFTR F508del cor -2.8, Casp6 inh -4.1 and NSD2 inh 3.6.
O=c1[nH]c(SCCOc2ccccc2)nc2ccccc12 was read as ALR H2O2 inh -7.3, PglD inh 1.3, Env fusion inh -127.7 and NSD2 inh -9.1.
Cc1cccc(-n2c(O)c(C=Nc3cc(O)ccc3C)c3ccccc3c2=O)n1 was read as Env fusion inh -20.0, CFTR F508del cor -0.5, Casp6 inh -0.3 and NSD2 inh 0.9.
For O=C(NCC(c1ccco1)N1CCN(c2ccccc2)CC1)c1ccco1 (stereo unspecified) the results were ALR H2O2 inh 42.0, PglD inh -1.0 and NSD2 inh 0.2.
CO[C@@H]1CN(C)C(=O)c2ccc(NS(=O)(=O)c3cccc(C)c3)cc2OC[C@H](C)NC[C@@H]1C was read as PglD inh 0.1, CFTR F508del cor 2.0 and Casp6 inh -0.1.
Screening C[C@@H]1CN([C@@H](C)CO)S(=O)(=O)c2ccc(-c3ccncc3)cc2O[C@H]1CN(C)S(=O)(=O)c1ccccc1F returned PglD inh -0.5, CFTR F508del cor -1.3 and Casp6 inh -3.9.
Screening O=C(C[C@H]1CC[C@@H](NC(=O)CC2CC2)[C@@H](CO)O1)NCc1ccc(Cl)cc1 returned PglD inh 5.1, Env fusion inh -11.6[16.7 µM], CFTR F508del cor -4.1 and Casp6 inh -2.6.
COCc1nnc(NC(=O)c2ccc(S(=O)(=O)N3CCCc4ccccc43)cc2)o1 was read as ALR H2O2 inh 85.6*, Env fusion inh 24.0, Casp6 inh 4.4 and NSD2 inh -6.1.
`O=C(CN1C(=O)C2CCCCC2C1=O)Nc1ccccc1N1CCCC1` (stereo unspecified) gave ALR H2O2 inh 97.3*, Env fusion inh -11.5, CFTR F508del cor -0.4, Casp6 inh -2.9 and NSD2 inh 2.1.
For CN(C)CC(=O)Nc1ccc2c(c1)[C@H]1C[C@@H](CC(=O)NCCc3ccccc3)O[C@H](CO)[C@H]1O2 the results were PglD inh 1.1, Env fusion inh 59.8*[16.7 µM], CFTR F508del cor -1.0 and Casp6 inh 0.3.
`COC(=O)c1nnn(-c2nonc2N)c1CN1CCc2ccccc21` gave ALR H2O2 inh 97.6*, PglD inh -1.2 and NSD2 inh 0.1.
`Cc1[nH]c(=S)sc1Cc1ccc(Cl)c(Cl)c1` gave ALR H2O2 inh 96.2*, Env fusion inh -5.8, Casp6 inh 1.1 and NSD2 inh 0.4.
